# Of roughly 8,800 targets only a part is listed; those with a hit were picked by preference. About 0.5% of all pairs of compound and target were hits. Unmarked numbers belong to inactive results.
# What was measured:
# Test in all cases: log2 fold change, soluble protein after heating vs DMSO (PISA); higher = thermal stabilisation; K562 lysate, 10 uM; active = over 0.2 and 3.5 SD of the protein, either way, in both replicates (recomputed)
# [1] = compound: CCCS(=O)(=O)Nc1ccc(F)c(C(=O)c2c[nH]c3ncc(Cl)cc23)c1F
# Procedure, shortened: (§1)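 Pellets of K562 cells were dounce-homogenised in PBS pH 7.4 with 1 mM MgCl2, and the crude extract was held at 1 mg/mL protein for a 30 min treatment with 10 μM compound. Aliquots were heated for 3 min over 48°C-58°C and pooled before NP-40 was added to 0.5% at 4°C. The supernatant from 21,000xg for 90 min was quantified by TMTpro 16plex LC-MS/MS with channel sums equalised. Values are reported from duplicates as log-two fold change in thermal stability relative to solvent controls.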
# barasertib = compound: CCN(CCCOc1ccc2c(Nc3cc(CC(=O)Nc4cccc(F)c4)[nH]n3)ncnc2c1)CCOP(=O)(O)O [barasertib]
# Procedure, shortened: as §1
# volasertib = compound: CC[C@@H]1C(=O)N(C)c2cnc(Nc3ccc(C(=O)N[C@H]4CC[C@H](N5CCN(CC6CC6)CC5)CC4)cc3OC)nc2N1C(C)C [volasertib]
# Procedure, shortened: as §1
# [2] = compound: CCn1c(C(=O)N(C2CC2)C2CC2)cc2c3c(ncn3C)c(Nc3cc(C)n(C)n3)nc21
# Procedure, shortened: as §1
# [3] = compound: CCn1cc(-c2ccnc3[nH]c(-c4cccc(CN(C)C)c4)cc23)c(-c2ccc(NC(=O)N(C)C)cc2)n1
# Procedure, shortened: as §1
# [4] = compound: CN1CCC(CNc2ccc3ncc(-c4cccc(OC(F)(F)F)c4)n3n2)CC1
# Procedure, shortened: as §1
# saracatinib = compound: CN1CCN(CCOc2cc(OC3CCOCC3)c3c(Nc4c(Cl)ccc5c4OCO5)ncnc3c2)CC1 [saracatinib]
# Procedure, shortened: as §1
# sotrastaurin = compound: CN1CCN(c2nc(C3=C(c4c[nH]c5ccccc45)C(=O)NC3=O)c3ccccc3n2)CC1 [sotrastaurin]
# Procedure, shortened: as §1
# vemurafenib = compound: CCCS(=O)(=O)Nc1ccc(F)c(C(=O)c2c[nH]c3ncc(-c4ccc(Cl)cc4)cc23)c1F [vemurafenib]
# Procedure, shortened: as §1
# [5] = compound: CC[C@@H]1C(=O)N(C)c2cnc(Nc3ccc(C(=O)NC4CCN(C)CC4)cc3OC)nc2N1C1CCCC1
# Procedure, shortened: as §1
# Sequence of UniProt Q13155 (Q13155 whole entry, looked up): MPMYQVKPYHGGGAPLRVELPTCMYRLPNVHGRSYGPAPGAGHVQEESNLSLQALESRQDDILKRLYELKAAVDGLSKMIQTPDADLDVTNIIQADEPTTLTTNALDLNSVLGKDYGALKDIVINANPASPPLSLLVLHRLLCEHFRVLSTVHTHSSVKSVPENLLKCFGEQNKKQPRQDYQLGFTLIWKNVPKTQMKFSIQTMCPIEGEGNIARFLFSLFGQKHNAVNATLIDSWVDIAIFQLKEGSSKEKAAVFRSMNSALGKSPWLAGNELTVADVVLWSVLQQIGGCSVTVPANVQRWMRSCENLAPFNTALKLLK
# Sequence of UniProt P51825 (P51825 whole entry, looked up): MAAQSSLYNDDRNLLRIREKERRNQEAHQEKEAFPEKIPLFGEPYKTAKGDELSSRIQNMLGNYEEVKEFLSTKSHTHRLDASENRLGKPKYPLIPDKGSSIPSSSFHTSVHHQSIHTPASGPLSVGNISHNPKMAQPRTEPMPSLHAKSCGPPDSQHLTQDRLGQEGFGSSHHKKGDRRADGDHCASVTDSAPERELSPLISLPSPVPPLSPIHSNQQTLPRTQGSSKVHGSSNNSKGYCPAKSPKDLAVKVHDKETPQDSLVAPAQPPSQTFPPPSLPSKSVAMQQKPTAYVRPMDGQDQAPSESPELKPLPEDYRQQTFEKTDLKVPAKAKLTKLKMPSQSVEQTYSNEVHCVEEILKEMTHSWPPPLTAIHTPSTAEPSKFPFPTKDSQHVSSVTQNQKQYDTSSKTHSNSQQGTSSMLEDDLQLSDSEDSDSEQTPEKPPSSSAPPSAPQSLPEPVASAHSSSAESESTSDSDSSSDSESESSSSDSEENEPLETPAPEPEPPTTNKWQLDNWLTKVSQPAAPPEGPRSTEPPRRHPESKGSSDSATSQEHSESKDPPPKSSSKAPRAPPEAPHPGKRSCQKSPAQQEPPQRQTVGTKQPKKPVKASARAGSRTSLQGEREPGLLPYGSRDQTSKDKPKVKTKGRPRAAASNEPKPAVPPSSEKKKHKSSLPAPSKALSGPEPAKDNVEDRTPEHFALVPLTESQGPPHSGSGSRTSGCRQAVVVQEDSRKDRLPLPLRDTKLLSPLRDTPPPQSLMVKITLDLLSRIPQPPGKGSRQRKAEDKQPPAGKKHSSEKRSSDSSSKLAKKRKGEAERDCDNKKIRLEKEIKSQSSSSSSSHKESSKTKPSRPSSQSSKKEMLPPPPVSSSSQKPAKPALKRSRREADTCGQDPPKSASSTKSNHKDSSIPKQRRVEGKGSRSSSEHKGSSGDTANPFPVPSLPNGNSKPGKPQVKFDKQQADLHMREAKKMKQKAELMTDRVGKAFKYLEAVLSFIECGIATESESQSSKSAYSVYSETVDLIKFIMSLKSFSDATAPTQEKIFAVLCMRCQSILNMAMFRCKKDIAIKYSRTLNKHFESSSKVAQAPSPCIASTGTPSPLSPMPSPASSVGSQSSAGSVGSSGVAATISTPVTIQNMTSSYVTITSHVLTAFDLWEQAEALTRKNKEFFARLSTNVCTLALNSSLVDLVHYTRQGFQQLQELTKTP
# Sequence of UniProt Q9NP73 (Q9NP73 whole entry, looked up): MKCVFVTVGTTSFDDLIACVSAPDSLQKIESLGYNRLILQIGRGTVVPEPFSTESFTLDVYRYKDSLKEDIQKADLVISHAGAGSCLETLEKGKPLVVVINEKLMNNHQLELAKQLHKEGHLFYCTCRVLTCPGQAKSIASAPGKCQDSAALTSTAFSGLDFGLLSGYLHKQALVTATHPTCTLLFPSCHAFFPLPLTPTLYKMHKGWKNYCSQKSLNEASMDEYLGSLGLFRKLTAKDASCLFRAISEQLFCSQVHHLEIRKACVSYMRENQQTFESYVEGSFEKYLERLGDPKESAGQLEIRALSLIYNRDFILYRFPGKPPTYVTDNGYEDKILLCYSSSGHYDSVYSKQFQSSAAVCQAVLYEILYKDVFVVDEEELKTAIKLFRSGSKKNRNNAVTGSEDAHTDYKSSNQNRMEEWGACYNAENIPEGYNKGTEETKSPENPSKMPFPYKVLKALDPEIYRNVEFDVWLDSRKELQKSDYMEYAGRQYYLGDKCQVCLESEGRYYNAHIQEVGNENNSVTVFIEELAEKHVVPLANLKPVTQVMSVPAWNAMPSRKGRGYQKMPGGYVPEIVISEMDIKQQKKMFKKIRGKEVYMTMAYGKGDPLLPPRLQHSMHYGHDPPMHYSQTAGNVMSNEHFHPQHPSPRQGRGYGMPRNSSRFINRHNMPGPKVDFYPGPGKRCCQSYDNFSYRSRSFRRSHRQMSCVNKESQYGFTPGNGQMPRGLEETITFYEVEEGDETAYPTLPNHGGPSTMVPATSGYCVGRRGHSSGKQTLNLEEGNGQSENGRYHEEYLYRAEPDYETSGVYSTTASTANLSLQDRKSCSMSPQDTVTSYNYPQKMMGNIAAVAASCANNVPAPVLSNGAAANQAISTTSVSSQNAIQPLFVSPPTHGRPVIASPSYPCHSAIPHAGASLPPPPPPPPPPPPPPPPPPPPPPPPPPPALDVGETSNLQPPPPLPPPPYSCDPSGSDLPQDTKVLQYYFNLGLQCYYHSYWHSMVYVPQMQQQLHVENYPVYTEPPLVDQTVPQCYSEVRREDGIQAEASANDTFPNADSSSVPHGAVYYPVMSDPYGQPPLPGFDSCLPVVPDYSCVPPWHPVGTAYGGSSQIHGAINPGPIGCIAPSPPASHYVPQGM
Target,log2 fold change [1],log2 fold change (barasertib),log2 fold change (volasertib),log2 fold change [2],log2 fold change [3],log2 fold change [4],log2 fold change (saracatinib),log2 fold change (sotrastaurin),log2 fold change (vemurafenib),log2 fold change [5]
ANXA2 (UniProt H0YL33),0.012,0.37,0.136,0.012,0.643 (active),-0.416,0.088,0.214,,
AFF1 isoform 2 (UniProt P51825),0.007,0.033,-0.043,-0.023,-0.307,0.125,-0.015,0.029,-0.059,0.068
AIMP2 isoform 2 (UniProt Q13155),-0.134,0.038,0.047,-0.027,,,,0.014,,
ALG13 isoform 2 (UniProt Q9NP73),,,,,0.016,-0.098,,,,
